Data published in PubChem BioAssay (NCI).
About 83,000 compounds went through this panel and 20% of them were active in at least one assay; those are over-represented in the sample as a whole.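 Values shown are percent growth following 48 h exposure of cells in 96-well plates to a single concentration of compound; below 10 was considered active.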 Active and inactive are the calls of the source.

How the values were obtained:
Assay in all cases: NCI-60 one-dose screen, 48 h (100 = growth as untreated, 0 = no growth, -100 = all killed)
SK-MEL-2 melanoma = details: 10 µM unless noted
EKVX NSCLC = details: 10 µM unless noted
SN12C renal = details: 10 µM unless noted
UO-31 renal = details: 10 µM unless noted
TK-10 renal = details: 10 µM unless noted
ACHN renal = details: 10 µM unless noted
CAKI-1 renal = details: 10 µM unless noted
A498 renal = details: 10 µM unless noted
CCRF-CEM leukemia = details: 10 µM unless noted
MOLT-4 leukemia = details: 10 µM unless noted
SR leukemia = details: 10 µM unless noted
RPMI-8226 leukemia = details: 10 µM unless noted
OVCAR-8 ovarian = details: 10 µM unless noted
OVCAR-5 ovarian = details: 10 µM unless noted
OVCAR-4 ovarian = details: 10 µM
SK-OV-3 ovarian = details: 10 µM unless noted
OVCAR-3 ovarian = details: 10 µM unless noted
HS 578T breast = details: 10 µM unless noted
NCI/ADR-RES ovarian = details: 10 µM unless noted
IGROV1 ovarian = details: 10 µM unless noted

Measured: growth

Nc1ccc(Cl)c([N+](=O)[O-])c1
inactive: SK-MEL-2 melanoma 97.4% | EKVX NSCLC 92% | SN12C renal 105% | UO-31 renal 101% | TK-10 renal 103% | ACHN renal 87% | CAKI-1 renal 78.8% | A498 renal 89.5% | CCRF-CEM leukemia 94% | MOLT-4 leukemia 106% | SR leukemia 90.1% | RPMI-8226 leukemia 97.8% | OVCAR-8 ovarian 101% | OVCAR-5 ovarian 86% | OVCAR-4 ovarian 97.4% | SK-OV-3 ovarian 108% | OVCAR-3 ovarian 114% | HS 578T breast 110% | NCI/ADR-RES ovarian 105%

O=C1NC(=O)c2cc([N+](=O)[O-])cc3cccc1c23
inactive: SK-MEL-2 melanoma 107% | EKVX NSCLC 94.2% | SN12C renal 98.1% | UO-31 renal 66.4% | TK-10 renal 107% | ACHN renal 103% | CAKI-1 renal 84.8% | A498 renal 87.1% | CCRF-CEM leukemia 89.8% | MOLT-4 leukemia 115% | SR leukemia 114% | RPMI-8226 leukemia 94.2% | OVCAR-8 ovarian 85.4% | OVCAR-5 ovarian 109% | OVCAR-4 ovarian 95.7% | SK-OV-3 ovarian 106% | OVCAR-3 ovarian 112% | HS 578T breast 106% | NCI/ADR-RES ovarian 95.9%

C1=C[C@H]2O[C@@H]1c1ccc3[nH]ccc3c12
inactive: SK-MEL-2 melanoma 95.7% | EKVX NSCLC 105% | SN12C renal 102% | UO-31 renal 98.3% | TK-10 renal 105% | ACHN renal 107% | CAKI-1 renal 89.6% | A498 renal 98.6% | CCRF-CEM leukemia 90.7% | MOLT-4 leukemia 56% | SR leukemia 84.6% | RPMI-8226 leukemia 93.8% | OVCAR-8 ovarian 104% | OVCAR-5 ovarian 105% | OVCAR-4 ovarian 115% | SK-OV-3 ovarian 98.7% | OVCAR-3 ovarian 110% | HS 578T breast 119% | NCI/ADR-RES ovarian 63.7%

N/C(=N\c1nc2ccccc2[nH]1)NC(=O)Cc1cccc2ccccc12
inactive: SK-MEL-2 melanoma 65.6% | EKVX NSCLC 75.6% | SN12C renal 98.8% | UO-31 renal 50.3% | TK-10 renal 106% | ACHN renal 88.9% | CAKI-1 renal 82.9% | A498 renal 80.6% | CCRF-CEM leukemia 86% | MOLT-4 leukemia 30.4% | SR leukemia 115% | RPMI-8226 leukemia 92.9% | OVCAR-8 ovarian 27.5% | OVCAR-5 ovarian 88.6% | OVCAR-4 ovarian 70.6% | SK-OV-3 ovarian 92.5% | OVCAR-3 ovarian 120% | HS 578T breast 84.1% | NCI/ADR-RES ovarian 79.9%

CCN=C1C=CC(=C(c2ccc(N(CC)CC)cc2)c2ccc(N(CC)CC)cc2)c2ccccc21
active: SK-MEL-2 melanoma -76.3% | EKVX NSCLC -40% | SN12C renal -34.2% | UO-31 renal -65.4% | TK-10 renal -51.9% | ACHN renal -94.9% | CAKI-1 renal -86.3% | A498 renal -89.3% | CCRF-CEM leukemia 1.05% | MOLT-4 leukemia -25.7% | SR leukemia -7.85% | RPMI-8226 leukemia -39.8% | OVCAR-8 ovarian -52.7% | OVCAR-5 ovarian -40.1% | OVCAR-4 ovarian -18.4% | SK-OV-3 ovarian -70.2% | IGROV1 ovarian -56.7% | HS 578T breast -20.1% | NCI/ADR-RES ovarian -16.3%

COc1c(C(C)=O)c(OCCCCOc2c(C(C)=O)c(OC)c3ccoc3c2OC)c(OC)c2occc12
inactive: SK-MEL-2 melanoma 42% | EKVX NSCLC 56.7% | SN12C renal 88.1% | UO-31 renal 124% | TK-10 renal 43.8% | ACHN renal 75.7% | CAKI-1 renal 68% | A498 renal 81.1% | CCRF-CEM leukemia 58% | MOLT-4 leukemia 36.2% | SR leukemia 72.7% | RPMI-8226 leukemia 47.3% | OVCAR-8 ovarian 45.3% | OVCAR-5 ovarian 120% | OVCAR-4 ovarian 59.2% | SK-OV-3 ovarian 105% | OVCAR-3 ovarian 61.4% | HS 578T breast 93.9% | NCI/ADR-RES ovarian 22.9%

CC(C)[N+](C)(C)CC(O)COc1cccc2ccccc12 (configuration not stated)
inactive: SK-MEL-2 melanoma 104% | EKVX NSCLC 101% | SN12C renal 103% | UO-31 renal 76.4% | TK-10 renal 111% | ACHN renal 101% | CAKI-1 renal 102% | A498 renal 92.9% | CCRF-CEM leukemia 88.1% | MOLT-4 leukemia 109% | SR leukemia 107% | RPMI-8226 leukemia 94.1% | OVCAR-8 ovarian 98.4% | OVCAR-5 ovarian 94.6% | OVCAR-4 ovarian 116% | SK-OV-3 ovarian 110% | OVCAR-3 ovarian 96.8% | HS 578T breast 128% | NCI/ADR-RES ovarian 108%

Nc1cc(C(=O)O)[nH]c(=S)n1
inactive: SK-MEL-2 melanoma 98.9% | EKVX NSCLC 92.6% | SN12C renal 99.7% | UO-31 renal 87.5% | TK-10 renal 93.4% | ACHN renal 103% | CAKI-1 renal 94.9% | A498 renal 101% | CCRF-CEM leukemia 94.5% | MOLT-4 leukemia 101% | SR leukemia 94.2% | RPMI-8226 leukemia 95% | OVCAR-8 ovarian 101% | OVCAR-5 ovarian 96.1% | OVCAR-4 ovarian 105% | SK-OV-3 ovarian 115% | IGROV1 ovarian 95.4% | HS 578T breast 98.1% | NCI/ADR-RES ovarian 100%

C[N+](C)(C)c1ncnc2[n-]cnc12
inactive: SK-MEL-2 melanoma 107% | EKVX NSCLC 81.8% | SN12C renal 72.3% | UO-31 renal 87.8% | TK-10 renal 78.9% | ACHN renal 95.3% | CAKI-1 renal 58.8% | A498 renal 81.5% | CCRF-CEM leukemia 119% | MOLT-4 leukemia 102% | SR leukemia 107% | RPMI-8226 leukemia 126% | OVCAR-8 ovarian 93.7% | OVCAR-5 ovarian 76.4% | OVCAR-4 ovarian 105% | SK-OV-3 ovarian 98.7% | OVCAR-3 ovarian 92.4% | HS 578T breast 95.6% | NCI/ADR-RES ovarian 41.5%

COc1cc(C(=O)/C=C/c2c(-c3ccc(F)cc3)nc3sccn23)cc(OC)c1OC
inactive: SK-MEL-2 melanoma 10.1% | EKVX NSCLC 49.9% | SN12C renal 64.6% | UO-31 renal 22.1% | TK-10 renal 36.5% | ACHN renal 28.3% | CAKI-1 renal 15.1% | A498 renal 48.8% | MOLT-4 leukemia 39.2% | SR leukemia 26% | OVCAR-8 ovarian 34.8% | OVCAR-5 ovarian 88% | OVCAR-4 ovarian 25.7% | SK-OV-3 ovarian 47.4% | HS 578T breast 46.1% | NCI/ADR-RES ovarian 10.4%
active: CCRF-CEM leukemia -41.9% | RPMI-8226 leukemia -44.2% | OVCAR-3 ovarian 4.69%

CC1(C)C(=NO)C(C)(C)C1=NO
active: CCRF-CEM leukemia 7.92% | MOLT-4 leukemia 8.62%
inactive: SK-MEL-2 melanoma 117% | EKVX NSCLC 114% | SN12C renal 110% | UO-31 renal 104% | TK-10 renal 104% | ACHN renal 112% | CAKI-1 renal 109% | A498 renal 109% | SR leukemia 103% | RPMI-8226 leukemia 76.2% | OVCAR-8 ovarian 113% | OVCAR-5 ovarian 103% | OVCAR-4 ovarian 115% | SK-OV-3 ovarian 125% | OVCAR-3 ovarian 117% | NCI/ADR-RES ovarian 106%

O=C(O)c1ccccc1C(F)(F)F
inactive: SK-MEL-2 melanoma 112% | EKVX NSCLC 93.2% | SN12C renal 90.9% | UO-31 renal 95.3% | TK-10 renal 111% | ACHN renal 92.6% | CAKI-1 renal 87.8% | A498 renal 74.5% | CCRF-CEM leukemia 108% | MOLT-4 leukemia 97.1% | SR leukemia 92.4% | RPMI-8226 leukemia 59% | OVCAR-8 ovarian 105% | OVCAR-5 ovarian 97.2% | OVCAR-4 ovarian 101% | SK-OV-3 ovarian 93.1% | OVCAR-3 ovarian 97.9% | HS 578T breast 89.7% | NCI/ADR-RES ovarian 80.8%

Nc1cccc2c1C(=O)c1cccc(NC(=O)c3ccccc3)c1C2=O
inactive: SK-MEL-2 melanoma 33.4% | SN12C renal 47.1% | TK-10 renal 32.1% | ACHN renal 41.5% | CAKI-1 renal 12% | A498 renal 16.7% | CCRF-CEM leukemia 12.6% | MOLT-4 leukemia 41% | SR leukemia 15.1% | RPMI-8226 leukemia 15.2% | OVCAR-8 ovarian 34.4% | OVCAR-5 ovarian 57.6% | OVCAR-4 ovarian 53% | SK-OV-3 ovarian 20.4%
active: EKVX NSCLC 2.26% | UO-31 renal 9.99% | OVCAR-3 ovarian -41.1% | NCI/ADR-RES ovarian -31.1%

Cn1cc(-c2nnc(-c3cn(C)c4ncc(Br)cc34)s2)c2cc(Br)ccc21
inactive: SK-MEL-2 melanoma 101% | EKVX NSCLC 69.2% | SN12C renal 94.5% | UO-31 renal 79.8% | TK-10 renal 108% | ACHN renal 94.2% | CAKI-1 renal 73.9% | A498 renal 52.6% | MOLT-4 leukemia 97.3% | SR leukemia 100% | RPMI-8226 leukemia 87.4% | OVCAR-8 ovarian 96.1% | OVCAR-5 ovarian 88.6% | OVCAR-4 ovarian 93.8% | IGROV1 ovarian 73.9% | OVCAR-3 ovarian 100% | HS 578T breast 89.3% | NCI/ADR-RES ovarian 102%
active: CCRF-CEM leukemia -27.5%

Cc1ccc(-c2cn(C/C=C3\C=CN(S(=O)(=O)c4ccccc4)CC3)nn2)cc1
inactive: SK-MEL-2 melanoma 101% | EKVX NSCLC 101% | SN12C renal 91.9% | UO-31 renal 72.6% | TK-10 renal 115% | ACHN renal 95.8% | CAKI-1 renal 76.5% | A498 renal 94.3% | MOLT-4 leukemia 106% | SR leukemia 108% | RPMI-8226 leukemia 102% | OVCAR-8 ovarian 100% | OVCAR-5 ovarian 120% | OVCAR-4 ovarian 74.2% | IGROV1 ovarian 104% | OVCAR-3 ovarian 108% | HS 578T breast 97.2% | NCI/ADR-RES ovarian 99.6%
active: CCRF-CEM leukemia 3.1%

COc1ccc2c(c1)c(-c1noc(C(=O)c3cn(C)c4ncc(Br)cc34)n1)cn2C
inactive: SK-MEL-2 melanoma 97.4% | EKVX NSCLC 75.4% | SN12C renal 77.6% | UO-31 renal 70.5% | TK-10 renal 21.8% | ACHN renal 39.8% | CAKI-1 renal 68.9% | A498 renal 48.5% | CCRF-CEM leukemia 56.9% | MOLT-4 leukemia 77.2% | SR leukemia 64% | RPMI-8226 leukemia 62.2% | OVCAR-8 ovarian 74.4% | OVCAR-5 ovarian 80.4% | OVCAR-4 ovarian 42.9% | IGROV1 ovarian 54.3% | OVCAR-3 ovarian 30.5% | HS 578T breast 27.8% | NCI/ADR-RES ovarian 59.7%
